Laboratory results reported in publication PMC12136788.
Over roughly 24,000 sequences, “enrichment r” has its median near 0.99; the highest 2% begin near 3.7. For the sample, the highest values were picked, then their nearest neighbours and some sequences at random.

T1: UNK ZnF1-3 (human, UniProt Q9C0B0 31-174)
T1 sequence: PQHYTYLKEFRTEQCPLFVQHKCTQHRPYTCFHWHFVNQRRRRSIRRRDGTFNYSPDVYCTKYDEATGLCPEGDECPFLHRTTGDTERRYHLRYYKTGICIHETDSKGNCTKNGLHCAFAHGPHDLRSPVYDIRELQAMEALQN

B1: chr7:75932113:75932114:+_ENSG00000106211_ENST00000248553|hu_hu|hu_hu_hu_mus_False|8_18 (ssRNA)
RNA: GGGAGUUCUACAGUCCGACGAUCCUGCGACCACUCAUCGGGCAACCGGGGCACCCCGAAAGCUUGAUCGAAGAGGCGGCUGUGUGCAGGGUACCAGUCCCGGAAUGGUUCCCAGCUGCCCCGCAGGAGCGAGAAGGAGGGCACCAACAGAGGAUUGAGCAUCA
B2: 171752885_171753005_485_CDS_ENSG00000010165_ENST00000361735|human|control|control (ssRNA)
RNA: GGGAGUUCUACAGUCCGACGAUCGGUGGCAUUACAUUCCUUCAUUUGCUUGAUGACAACCUCACUGAUGUCGAUGUUCACUAUAUCCCGAUAGCCCACAUCAUACAGUUGCUCACUCAGUUCUGAGUUGCCACACCCAAUCACCAACAGAGGAUUGAGCAUCA
B3: 59346998_59352246_650_CDS_ENSG00000215114_ENST00000399598|human|control|control (ssRNA)
RNA: GGGAGUUCUACAGUCCGACGAUCAUCCAAAUUCACUUGGCCACCAUGAACAAGGCGCUGAAGCUCCAGGGGAAUCUCUCCUCUCUUAACAGACUCCAGAAAUUGAGCAUUUGUUGGUUCAUUGUAAGGUCUCAAUUCUCCAUCCAACAGAGGAUUGAGCAUCA
B4: 244175_244709_261_3pUTR_ENSG00000185627_ENST00000382671|human|control|control (ssRNA)
RNA: GGGAGUUCUACAGUCCGACGAUCUUACACAGGAUCACUGCCUCAUCACUACUUUUCACCUUCUCACGAGUCUUUUCCAGAAAAGUAAGAGCCACAUUAGGAUCAGUCAUCUGUCUAACUACAUGAAGAAUGAUUUCCACGAGGCAACAGAGGAUUGAGCAUCA
B5: chr5:176910979:176910980:-_ENSG00000196923_ENST00000355841|hu_hu|FALSE|FALSE (ssRNA)
RNA: GGGAGUUCUACAGUCCGACGAUCCCCAGCGUCGAUCUUGAAGUCACAGCCAUGGCAUUUCGUGCCAAACAUCUUCUCAUAGUCUCGCUCGCAAUAGGGCACGCCCUCCUCCAUGUAGAAGGCCCUGUUCCGGAUGGGCGUCUUCAACAGAGGAUUGAGCAUCA
B6: 118753231_118753351_2268_3pUTR_ENSG00000125354_ENST00000354416|human|control|control (ssRNA)
RNA: GGGAGUUCUACAGUCCGACGAUCUGAAAUACCUCACAAGAAGAAUUCGGUAAGGCUAUCAUUCAAGACUCUAGGCUGGUAAUAAUAUUCAGGUUUAUUCUCCCUUUUGCAUCUGUGGGAUACCCAGAGUUAGAGAGAGGGGAACAACAGAGGAUUGAGCAUCA
B7: chr17:64801638:64801639:+_ENSG00000154229_ENST00000413366|hu_hu|motif|central (ssRNA)
RNA: GGGAGUUCUACAGUCCGACGAUCAUCAAAUACAUAUAUAUACACACACAUAUGUAGUAAGAGCCUAAUCUAUCACGUAAACGGGCCAUUCAUUUUUGAAAUUUUAUCUACAUUUAAAAAGUAAUCUAUCUGAUACAGUGCCCACAACAGAGGAUUGAGCAUCA
B8: chr5:151611259:151611260:+_ENSMUSG00000034021_ENSMUST00000016569|mus_mus|FALSE|FALSE (ssRNA)
RNA: GGGAGUUCUACAGUCCGACGAUCGCAUUUCUGAACAUAAUGUUCAAGAAGUAAUAUCUAUACACAAUAACAUUCUAGACUAUUAAAAGCCCAUUCAAAUUACAGAAUUUUAUUGAUACAGUAGAUUAAUAUAAACUGAAAAAACAACAGAGGAUUGAGCAUCA
B9: 16459948_16460068_3699_3pUTR_ENSMUSG00000024639_ENSMUST00000025541|mouse|control|control (ssRNA)
RNA: GGGAGUUCUACAGUCCGACGAUCAUCCCUAGUCAGAAAUAAACUGACAAAUUUACAUUCUCCUCUCUUAAAAAAGUAAAUAAAAUAACAUUAUUCAAAAUGUGAAUUAGCUAUAAGACAUACAAUUACAUAGAUACAUAUCAACAACAGAGGAUUGAGCAUCA
B10: 66017293_66045708_550_CDS_ENSMUSG00000056515_ENSMUST00000070673|mouse|control|control (ssRNA)
RNA: GGGAGUUCUACAGUCCGACGAUCAGCGUCCUUCAGGGGCACCUCCCUAAUAUCAGAGAGGUCACACUUGUUCCCAGCAAUCGCCAUCACAAUGUUUUCUGGGCCGUGCUCCUUCAGCUCCUUGACCCAUUUUUUCAAGGUAUGCAACAGAGGAUUGAGCAUCA
B11: chr6:41757443:41757444:+_ENSG00000214736_ENST00000398881|hu_mus|hu_hu_hu_mus_False|8_108 (ssRNA)
RNA: GGGAGUUCUACAGUCCGACGAUCGAACUGUCUGCUGGCAACAUCUCAGCCGACACUGGGGGAUGGGGGGGCAGUGGGGGGGGGUUCAGGCAAGGAGAGGGAGUCAACUUCAGCUGCCACUCAGGUAGCUGCCAUCAGUCACAGCAACAGAGGAUUGAGCAUCA
B12: 53358179_53360397_419_3pUTR_ENSMUSG00000033054_ENSMUST00000035850|mouse|control|control (ssRNA)
RNA: GGGAGUUCUACAGUCCGACGAUCCAUCGCUGCCGCUUGAUUUCUGCAAUUCCAUUUCUCGUUCGAGCUCUCUGAUGGGCAGCAAACCCUGGAGAACUGUGCAUGCUCCUGAUCUGAGAGAGUGUGUGGUCUAGCUUCUUCCAUCAACAGAGGAUUGAGCAUCA
B13: 31370942_31371062_1482_CDS_ENSMUSG00000006307_ENSMUST00000006470|mouse|control|control (ssRNA)
RNA: GGGAGUUCUACAGUCCGACGAUCUCCUGUGGUGGUGCUAGGGUUUGGAGUGGGAGAAAGGGUGCCCUCUGGUCCUGACCGAGCAGCUUCCCUCUCUGCCCGCUGGCUAGGAGUCAGGGGAGGCCUGCCCCUCUUCCUAGAGCACAACAGAGGAUUGAGCAUCA
B14: 8158834_8158954_592_CDS_ENSG00000178921_ENST00000314666|human|control|control (ssRNA)
RNA: GGGAGUUCUACAGUCCGACGAUCAGGGCCAUUGAGGGGUUCCGGCAUGCUCUCAGGGGAGAAACUCUGGAUGGGAUGGGGGAAGUGCUGCUCUGUCAUCCGGUCGUGCAGGGUAGCCAGAGCAAUGGCUUCCACCUCAGCUGACAACAGAGGAUUGAGCAUCA
B15: 25965218_25965338_4171_CDS_ENSG00000143970_ENST00000336112|human|control|control (ssRNA)
RNA: GGGAGUUCUACAGUCCGACGAUCGCCUCUAUAGCUUGGCCCUAUCUGGGUGGGGCUUCCAUACAACUUCGGGGUUUGCAGGGGUGGAAGGAGUAGGGGCUGGUGGGUGGGGCUGUCUGCAGGCAGAGGAAGAACAGUAGAACUCAACAGAGGAUUGAGCAUCA
B16: chr6:41757443:41757444:+_ENSG00000214736_ENST00000398881|hu_mus|hu_hu_hu_mus_False|18_108 (ssRNA)
RNA: GGGAGUUCUACAGUCCGACGAUCGAACUGUCUGCUGGCAACAUCUCAGCCGACACUGGGGGAUGGGGGGGCAGUGGGGGGGGGUUCAGGCAAGGAGAGGGAGUCAACUUCAGCUGCUCAAACUUCAGGAUCUUGUGGUCACAGCAACAGAGGAUUGAGCAUCA
B17: chr6:43255143:43255144:+_ENSG00000146216_ENST00000259750|hu_hu|FALSE|FALSE (ssRNA)
RNA: GGGAGUUCUACAGUCCGACGAUCCUCAGGCCCCCUUCUUCCUCCCAGCUCCAAACCAGGGUGUUGUUGGUCCUGGGGCAGAGGUGAGGCUGGGGGCCCUACAUUCACGGUUCGGUUGGUGGCAAGGAGCAGGCCCAGGGCCUGCAACAGAGGAUUGAGCAUCA
B18: chr6:41757443:41757444:+_ENSG00000214736_ENST00000398881|hu_mus|hu_hu_hu_mus_False|58_108 (ssRNA)
RNA: GGGAGUUCUACAGUCCGACGAUCGAACUGUCUGCUGGCAACAUCUCAGCCGACACUGGGGGAUGGGGGGGCAGUGGGAAACUAGGCAGGCAAGGAGAGGGAGUCAACUUCAGCUGCCACUCAGGUAGGAUCUUGUGGUCACAGCAACAGAGGAUUGAGCAUCA
B19: chr2:27806210:27806211:+_ENSMUSG00000026837_ENSMUST00000028280|mus_hu|FALSE|FALSE (ssRNA)
RNA: GGGAGUUCUACAGUCCGACGAUCUGUGGUUUCUUUGGCAGCUUCCACGGGCUUCUUGCUGGGGGUGGGCUCCUUCCCUAGGUCUUCGGGGUCUUCGUAGUAGGGGUAUUCGUAGUAAUAGGUCUCACCCUCGCCGUCUCCUUCCAACAGAGGAUUGAGCAUCA

biological target: T1, UNK ZnF1-3; test: nsRBNS (natural sequence RNA bind-n-seq); RBNS binding buffer (assumed for nsRBNS): 25 mM Tris pH 7.5, 150 mM KCl, 3 mM MgCl2, 0.01% Triton X-100, 500 ug/ml BSA, 20 U/ml SUPERase-In, 4 C; UNK is unkempt and MSI1 is Musashi-1; names of the RNAs are library labels; protein concentration not given here; high values mean tight binding

Going from B1 to B2, the binding signal falls from 1.07 enrichment R to 0.654 enrichment R.

Going from B3 to B4, the binding signal rises from 1.23 enrichment R to 1.47 enrichment R.

Compared with B5, B6 is higher in binding signal: 0.849 enrichment R for the first, 1.58 enrichment R for the second.

Going from B7 to B8, the binding signal rises from 1.16 enrichment R to 11 enrichment R.

First: B9
Second: B10
The binding signal of the first is higher: 1.33 enrichment R for the first, 0.683 enrichment R for the second.

Compared with B11, B12 is lower in binding signal: 5.65 enrichment R for the first, 0.827 enrichment R for the second.

Going from B13 to B14, the binding signal falls from 0.887 enrichment R to 0.632 enrichment R.

Compared with B15, B16 is lower in binding signal: 5.58 enrichment R for the first, 4.19 enrichment R for the second.

Going from B17 to B18, the binding signal rises from 0.703 enrichment R to 1.42 enrichment R.

With B19 the binding signal was 0.604 enrichment R.
